# Bioassay records as filed in PubChem.
# A selection: hits, their analogues and other compounds. The true share with any hit is near 7.4%.
# Rab9 promoter act = activators of Rab9 promoter; Huh7 Rab9 promoter-luciferase reporter, luminescence, 24 h; Potency, µM (doses to about 9.22 µM), usual class: activators; 320,000 tested, 2.8% active; AID 485297; also: nearly all actives have a fitted effect of over 60% in size
#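 Measured in stably transfected Huh7 cells bearing a Rab9 promoter–luciferase construct: 24 h compound treatment at 37 °C, followed by luminescence detection.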
# NPC1 promoter act = activates the NPC1 promoter; AID 485313; Huh7 NPC1 promoter luciferase reporter, 24 h; 320,000 tested, 2.4% active; Potency, µM (doses to about 9.22 µM), actives largely listed as activators; also: nearly all actives have a fitted effect of over 60% in size
#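 Luciferase expression driven by the NPC1 promoter was measured in stably transfected Huh7 cells after a 24 h compound incubation, using a luciferase reagent and a luminescence read.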
# ELG1 genotox = induces genotoxicity in HEK293T cells with luciferase-tagged ELG1; Potency, µM (titrated, usually from 46 µM), most hits filed as activators; HEK293T ELG1-luciferase reporter, luminescence, 16 h; AID 504466; 330,000 tested, 1.3% active; also: nearly all actives have a fitted effect of over 60% in size
#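 DMSO vehicle served as control against compound-treated ELG1-luciferase HEK293T cells; exposure lasted 16 hr at 37 °C and 5% CO2, followed by ONE-Glo luminescence detection after 30 min.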
# FLuc modulator = inhibits or activates purified firefly luciferase, miR-21 counter-screen | purified FLuc, Km substrates, luminescence inhibition | Potency, µM (highest dose often 57.5 µM), most hits filed as inhibitors | 360,000 tested, 6.9% active; also: nearly all actives have a fitted effect of over 55% in size
# Target sequence (P08659 whole entry, looked up): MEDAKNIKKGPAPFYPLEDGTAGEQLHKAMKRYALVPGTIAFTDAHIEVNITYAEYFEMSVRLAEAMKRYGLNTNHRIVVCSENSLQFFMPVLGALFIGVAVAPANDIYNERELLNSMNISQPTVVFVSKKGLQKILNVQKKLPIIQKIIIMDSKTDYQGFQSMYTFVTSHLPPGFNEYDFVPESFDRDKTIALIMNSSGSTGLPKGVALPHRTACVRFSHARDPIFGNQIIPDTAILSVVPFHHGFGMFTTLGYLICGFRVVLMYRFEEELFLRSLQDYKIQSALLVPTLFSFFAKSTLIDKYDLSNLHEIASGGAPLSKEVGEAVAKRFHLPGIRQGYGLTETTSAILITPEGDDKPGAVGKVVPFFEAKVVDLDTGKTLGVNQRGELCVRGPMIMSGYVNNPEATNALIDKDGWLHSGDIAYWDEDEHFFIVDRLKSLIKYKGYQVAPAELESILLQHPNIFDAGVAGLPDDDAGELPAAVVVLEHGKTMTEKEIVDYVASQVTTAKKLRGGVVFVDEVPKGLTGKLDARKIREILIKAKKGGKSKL
#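 Purified P. pyralis luciferase, 10 nM final, with Km-level 10 uM D-luciferin and 10 uM ATP in 50 mM Tris acetate pH 7.5, 10 mM Mg acetate, 0.01% Tween-20, 0.05% BSA; 6-point qHTS titration about 60 µM downward; luminescence read.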
# SMN2 splice enh = enhancers of SMN2 splice variant expression. Potency, µM (highest dose often 46.1 µM), actives largely listed as activators. 210,000 tested, 2.8% active. AID 1458. HEK293 SMN2-luciferase splicing reporter, luminescence, 30-36 h; also: nearly all actives have a fitted effect of over 55% in size
#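 HEK293 cells carry an SMN2 […]–luciferase reporter in which exon 7 inclusion puts luciferase in frame. Cells were plated 10-12 h before compound addition, then incubated 30-36 h at 37C. ONE-Glo luminescence was read; sodium butyrate at 4.5 mM final served as control.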
# Numbers stand for hits; . = inactive; ? = inconclusive; / = not tested or not shown; ! = a repeat was not active; [ ] = another dose, or the depositor's remark. Calls follow the shape of the dose curve; as a rule, active = well fitted curve in the direction sought with a large enough effect; inconclusive = small, poorly fitted or top-dose-only effect, or another doubt; inactive = no such curve, though single readings can be large; an effect the other way counts as inactive or inconclusive.
SMILES,Rab9 promoter act,NPC1 promoter act,ELG1 genotox,FLuc modulator,SMN2 splice enh
COc1c(C(=O)Nc2nccs2)ccc2ccccc12,?,1.8µM,?,3µM,/
CC(=O)Nc1sc2c(c1C#N)CCCCC2,.,.,.,?,.
Cc1ccc(NC(=O)c2cnn(-c3ccccc3)c2C)cc1C,0.63µM,0.4µM,?,0.34µM,/
Cc1cccc(NC(=O)Nc2cccc(C#N)c2)n1,?,?,.,?,16µM
CSc1nsc(SCC(=O)Nc2ccc(OC(C)=O)cc2)n1,?,.,?,?,?
O=C(N/N=C/c1c[nH]c2ccc(Br)cc12)c1ccncc1,.,.,.,.,.
Cc1ccc(C(=O)NC(Cc2ccc(C(C)(C)C)cc2)C(=O)O)cc1 (stereo not given),/,/,.,/,/
Cc1cccc(C(=O)Nc2cccc(C(=O)N3CCOCC3)c2)c1,.,.,.,?,.
CCOc1ccc(-c2ccc(SCc3ccccn3)nn2)cc1,?,?,.,13µM,.
COc1ccc2nc(NC(=O)c3cc(C)oc3C)sc2c1,2.82µM,?,?,1.35µM,15.8µM
c1ccn2cc(C34CC5CC(CC(C5)C3)C4)nc2c1,.,.,.,?,.
O=S(=O)(NCCc1ccccc1)c1ccc(Br)cc1,.,.,.,.,/
Cc1ccc(-c2nc3cc(C)ccc3o2)cc1,0.63µM,?,0.52µM,0.17µM,11µM
COc1ccc(OCc2ccc(/C=N\NC(=O)c3sccc3C)o2)cc1,?,?,.,27µM,/
CC(C)OC(=O)c1cc(NC(=O)c2nn(C)cc2Br)cc(C(=O)OC(C)C)c1,.,.,.,.,.
O=C(O)c1ccccc1N/N=C/c1cc(Br)cc(Br)c1O,1.41µM,1.58µM,?,7.57µM,/
O=C(COc1ccccc1)Nc1nnc(S(=O)(=O)Nc2ccccc2)s1,.,.,.,1.5µM!,/
Cc1c(C(=O)NCc2ccccn2)oc2ccccc12,?,?,14.6µM,?,?
CCCn1c(Nc2cccc(OC)c2)nc2ccccc21,.,.,.,.,/
Cc1cc(C)cc(NC(=O)Cn2cc3c(n2)CCCCC3)c1,.,.,.,.,.
CCc1ccc(NC(=O)C(=O)c2ccccc2NC(C)=O)cc1,2.82µM,1.58µM,?,?,/
Cc1ccc(SC[C@H](c2ccccc2)N2CCN(CCc3ccccc3)CCC2=O)cc1,.,.,.,26.9µM,/
CC1Cc2cc(/C(O)=C3/C(=O)C(=O)N(CCCn4ccnc4)C3c3ccco3)ccc2O1 (stereo not given),2.8µM,?,?,15µM,.
Cc1cccc(NC(=S)NC(=O)c2cccs2)n1,?,?,.,?,.
CCn1cc(Br)c(C(=O)NC(=S)Nc2ccc(C(=O)OC)cc2)n1,.,.,.,.,.
SMILES,Rab9 promoter act,NPC1 promoter act,ELG1 genotox,FLuc modulator,SMN2 splice enh
O=C(c1ccc(-c2cccc(Cl)c2)o1)N1CCN(c2ccc([N+](=O)[O-])cc2)CC1,.,.,.,.,.
CS(=O)(=O)c1cnc2c(-c3ccsc3)cnn2c1N,2.8µM,2.8µM,21µM,11µM,13µM
COc1ccc(OCC(=O)OC(C)CN2CCOCC2)cc1 (stereo not given),.,.,.,.,2.8µM
COc1ccccc1N1CCN(C(=O)CNC(=O)c2cn(-c3ccccc3OC)c(=O)c3ccccc23)CC1,.,.,.,6.75µM,.
COc1ccc(C)cc1NC(=O)CSc1nnc(CC(=O)Nc2ccccc2C)n1C,.,.,.,.,?
COc1ccc(-c2nc(C)ncc2-c2ccccc2)c(O)c1,.,.,.,.,/
O=C(OCC(=O)c1c[nH]c2ccccc12)c1ccc(Br)o1,.,.,.,17µM,/
CC(=O)Nc1ccc(NC(=O)c2sc(-c3ccccc3)nc2C)cc1,.,.,.,?,/
CC(C)c1ccc(-c2noc(SCC(=O)N3CCCCC3C)n2)cc1 (stereo not given),/,/,/,3.01µM,/
Cc1cccc(-c2ocnc2C(=O)Nc2ccccc2C(=O)N2CCCC2)c1,.,.,.,?,/
CC(=O)N1N=C(c2ccccc2)CC1c1ccc(F)cc1 (stereo not given),.,.,.,.,/
Oc1ccc(/C=N/Nc2ncc(Br)cn2)c(O)c1,?,?,15µM,11µM,.
O=C(c1ccccc1Cl)N1N=C(c2cccs2)CC1c1cccc(O)c1 (stereo not given),.,.,.,.,/
COc1ccccc1/C=C/C=N/NC(=O)Cc1cccn1C,.,.,.,?,?
Cc1ccc(C2=NN(S(C)(=O)=O)C(c3cccs3)C2)cc1 (stereo not given),3.5µM,1.8µM,?,19µM,11µM
Cc1cc(NC(=S)Nc2ccc(C)c(Cl)c2)n[nH]1,?,?,?,17µM,18µM
Cc1ccc2nc(-c3ccc(NC(=O)Cc4cccs4)cc3)[nH]c2c1,1µM,2µM,?,1.3µM,2.5µM
O=C(c1cc(COc2ccc(F)cc2Cl)on1)N1CC2C[C@@H]3CC1C[C@H](C2)C3,2.51µM,3.16µM,9.2µM,6.75µM,/
O=C(Nc1ccc2c(c1)OCCO2)c1ccccn1,0.32µM,0.79µM,1µM,0.85µM,1.3µM
COc1cccc(/C=N/NC(=S)Nc2cccc(C(=O)O)c2)c1,3.16µM,2µM,.,1.69µM,14.1µM
CCN(CC)CC[n+]1ccc2c(C)c3[nH]c4ccc(O)cc4c3c(C)c2c1,/,/,/,/,.[9.22 µM]
COc1ccc(-c2csc(Nc3cc(C)ccn3)n2)cc1C,?,.,.,8.49µM,/
Nc1ccc(C(=O)Nc2nccs2)cc1,4µM,?,?,?,13µM
CCN(c1ccccc1)S(=O)(=O)c1ccc(OC)c(NC(=O)CCc2nc3ccccc3c(=O)[nH]2)c1,.,.,.,.,/
COc1cc(C(=O)c2nccc3cc(OC)c(OC)cc23)c([N+](=O)[O-])cc1OC,.,.,.,.,.
SMILES,Rab9 promoter act,NPC1 promoter act,ELG1 genotox,FLuc modulator,SMN2 splice enh
CCCOc1ccc(/C=C/C(=O)N2CCOCC2)cc1,?,2.51µM,?,15.1µM,/
O=C(CCC(=O)N(CC(=O)NC1CCCCC1)c1ccc(F)cc1)Nc1ccccn1,.,.,.,.,/
CCN(CC(=O)Nc1ccc(OC)cc1)CC(=O)Nc1sc2c(c1C(=O)OC)CCCC2,.,.,.,/,/
CCN(C(=O)Cc1ccccc1OC)c1nnc(-c2ccncc2)s1,.,.,.,.,.
CC12CN3CC(c4ccccc4)(CN(C1)C3c1ccc(Cl)cc1)C2=O (stereo not given),/,/,/,.,.
CC(=O)N1CCN(c2ccc(Nc3ncnc4c3oc3ccccc34)cc2)CC1,.,.,.,24µM,.
CC(C)(C)c1ccc(OCCC(=O)OCC(=O)NC2CCS(=O)(=O)C2)cc1 (stereo not given),.,.,.,?,/
Cc1ccc(Cn2ccc(NC(=O)c3cc(-c4ccccc4)on3)n2)cc1,.,.,.,.,.
CSCC(=O)Nc1nc(-c2ccc3c(c2)OCCO3)cs1,2.82µM,3.16µM,.,10.7µM,11.2µM
COCCCNC(=O)CSC1=Nc2ccccc2C2=NC(CCC(=O)NCc3ccccc3OC)C(=O)N12 (stereo not given),/,/,/,.,/
COc1ccc(/C=N/Nc2ccc(C(=O)O)cc2)cc1OC,0.32µM,0.32µM,?,1.3µM,/
